Compound activity as filed in PubChem BioAssay.
The list is not random: actives were taken first. Their share in the collection is about 7.5%.
SMN2 splice enh = increases expression of the SMN2 splice variant; AID 1458; 210,000 compounds, 2.8% hits; Potency, µM (titrated, usually from 46.1 µM), for the others: at the top dose activity change, positive = activation, hits mostly activators; HEK293 SMN2-luciferase splicing reporter, luminescence, 30-36 h; further: % of control where 0% means no effect; nearly all actives have a fitted effect of over 55% in size
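HEK293 cells carry an SMN2 minigene-luciferase reporter in which exon 7 inclusion puts luciferase in frame. Cells were seeded at 2000 cells/well, attached for 10-12 hours, then exposed to compounds for 30-36 hours at 37C before ONE-Glo luminescence.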
NPC1 promoter act = activators of NPC1 promoter | Huh7 NPC1 promoter luciferase reporter, 24 h | Potency, µM (doses to about 9.22 µM), for the others: at the highest dose activation, usual class: activators | 320,000 compounds, 2.4% hits | AID 485313; further: % of control where 0% means no effect; nearly all actives have a fitted effect of over 60% in size
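NPC1 promoter–luciferase Huh7 cells; 24 h compound; luminescence.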
KinaseGlo FLuc = blocks Kinase-Glo luciferase, a counter-screen artifact | 200,000 compounds, 0.28% hits | Q27757 | Potency, µM (top dose mostly 38.3 µM), without a hit: at the highest dose activity change, negative = inhibition, most hits filed as inhibitors | Kinase-Glo luciferase, ATP luminescence, 8 min; further: on the % scale 0 is the no-effect control and ±100 the full control effect; nearly all actives have a fitted effect of over 60% in size
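Inhibition of Kinase-Glo luciferase light generation was assessed at 10 uM ATP in pH 7.2 imidazole buffer, with luminescence measured after eight minutes at ambient temperature.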
FLuc modulator = counter-screen for miR-21 project: firefly luciferase inhibitors or activators; AID 588342; purified FLuc, Km substrates, luminescence inhibition; Potency, µM (top dose mostly 57.5 µM), for the others: top-dose activity change, negative = inhibition, hits mostly inhibitors; P08659; 360,000 compounds, 6.9% hits;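 further: plate controls were vehicle for no effect and reference inhibitor for full effect; nearly all actives have a fitted effect of over 55% in size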
Target sequence (P08659 whole entry, looked up): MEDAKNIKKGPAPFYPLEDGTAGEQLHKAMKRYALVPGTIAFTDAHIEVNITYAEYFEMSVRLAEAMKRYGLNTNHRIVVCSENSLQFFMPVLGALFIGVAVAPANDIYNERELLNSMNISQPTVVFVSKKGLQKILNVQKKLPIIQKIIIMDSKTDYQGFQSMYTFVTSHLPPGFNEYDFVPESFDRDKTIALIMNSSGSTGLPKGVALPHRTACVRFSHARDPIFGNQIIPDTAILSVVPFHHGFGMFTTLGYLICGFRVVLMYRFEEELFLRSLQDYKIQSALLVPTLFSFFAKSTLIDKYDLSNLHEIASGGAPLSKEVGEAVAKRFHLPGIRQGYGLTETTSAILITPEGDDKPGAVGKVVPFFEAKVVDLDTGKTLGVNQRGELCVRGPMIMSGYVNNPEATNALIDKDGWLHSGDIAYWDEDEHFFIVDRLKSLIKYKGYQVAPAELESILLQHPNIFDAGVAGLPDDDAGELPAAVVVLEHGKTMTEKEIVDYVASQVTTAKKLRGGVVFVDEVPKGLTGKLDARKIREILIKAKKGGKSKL
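Purified P. pyralis luciferase, 10 nM final, with Km-level 10 uM D-luciferin and 10 uM ATP in 50 mM Tris acetate pH 7.5, 10 mM Mg acetate, 0.01% Tween-20, 0.05% BSA; 6-point qHTS titration about 60 µM downward; luminescence read.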
ELG1 genotox = inducers of genotoxicity in HEK293T ELG1-luciferase cells; HEK293T ELG1-luciferase reporter, luminescence, 16 h; Potency, µM (top dose mostly 46 µM), inactives show at the highest dose activity change, positive = activation, most hits filed as activators; 330,000 compounds, 1.3% hits; AID 504466; further: % of control where 0% means no effect; nearly all actives have a fitted effect of over 60% in size
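ELG1-luciferase HEK293T cells, 2,000/well; compound pinned in; 16 hr, 37 °C, 5% CO2; ONE-Glo, 30 min RT; luminescence on CCD imager.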
Rab9 prom act = Rab9 promoter activation. Huh7 Rab9 promoter-luciferase reporter, luminescence, 24 h. Potency, µM (doses to about 9.22 µM), inactives show at the top dose activation, negative = inhibition, hits mostly activators. 320,000 compounds, 2.8% hits; further: % of control where 0% means no effect; nearly all actives have a fitted effect of over 60% in size
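Promoter activation is measured as luciferase luminescence in Huh7 cells stably transfected with a Rab9 promoter–luciferase construct, following 24 h compound exposure at 37 °C and 10 min reagent incubation at ambient temperature.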
Active calls of the source: *; u = inconclusive; x = not tested or not shown; [ ] = dose if it differs, or a comment. The call rests on the fitted dose curve; in most records, active means well fitted curve in the direction sought with a large enough effect; inconclusive means small, poorly fitted or top-dose-only effect, or another doubt; inactive means no such curve, though single readings can be large; an effect the other way counts as inactive or inconclusive. Potency means the concentration at half of the fitted maximal effect.

SMILES	SMN2 splice enh	NPC1 promoter act	KinaseGlo FLuc	FLuc modulator	ELG1 genotox	Rab9 prom act
Cc1ccc(/C=N/NC(=O)c2ccc(N(C)S(=O)(=O)c3ccccc3)cc2)cc1	x	-1%	x	8.5µM*	-38%	0%
O=C(CSc1ncccc1C(=O)O)c1ccc2ccccc2c1	u	u	-1%	9.5µM*	5%	u
CC(Cn1cncn1)NC(=O)c1cc(COc2cccc(C(F)(F)F)c2)on1 (stereo unspecified)	x	8%	x	-13%	3%	20%
CC1CCN(c2nc3c(S(=O)(=O)c4cccc(Cl)c4)nnn3c3ccsc23)CC1	x	x	x	-7%	x	x
O=C(c1cc(-c2ccco2)nc2ccccc12)N1CCN(c2ccc(F)cc2)CC1	5%	-1%	0%	19µM*	-8%	9%
CCC(=O)N/N=C/c1ccc(OS(=O)(=O)c2ccccc2)cc1	u	-2%	-1%	0%	-2%	0%
CCOC(=O)c1[nH]c(C)c(CCC(=O)NCc2ccccc2Cl)c1C	x	x	x	7%	x	x
COc1cc(/C=C/C(=O)NC(=O)c2ccccc2O)ccc1OC(C)=O	x	u	x	3µM*	u	u
COC(=O)c1cc2oc3ccccc3c2n1Cc1nc(-c2cccc(Cl)c2)oc1C	x	x	x	-2%	x	x
COc1ccc(C(=O)Nc2ccnn2C2CCN(C(=O)c3cnsn3)CC2)cc1	x	-3%	x	-19%	7%	14%
CC(/C=C1\SC(=S)N(CCCC(=O)Nc2ccc(C(=O)O)c(O)c2)C1=O)=C\c1ccccc1	35µM*	18%	0%	11µM*	u	u
N#C/C(=C\c1ccc(N2CCOCC2)c([N+](=O)[O-])c1)c1nc2ccccc2[nH]1	-7%	18%	1%	15µM*	-1%	-1%
CC1Cc2ccccc2N1C(=O)COc1ccc2c(c1)OCO2 (stereo unspecified)	u	3.2µM*	-1%	17µM*	u	u
CCC1CCCCN1C(=O)CSc1nnc(-c2ccco2)o1 (stereo unspecified)	u	u	6%	15µM*	u	3.2µM*
Cc1ccc2cccc(NC(=O)c3ccc(-c4cccc([N+](=O)[O-])c4)o3)c2n1	3%	x	x	-5%	x	x
COc1ccc(NC(=O)c2ccc(-n3nc(C)cc3C)cc2)cc1OC	-21%	-2%	-9%	15µM*	0%	18%
COC1=C(OC)C(=O)c2ccccc2C1=O	-96%	-24%[46.1 µM]	-5%	x	x	-42%[46.1 µM]
CC(C)c1cc(C(=O)Nc2cc(Br)ccc2O)no1	u	24%	-5%	u	u	u
Cc1cccc(C)c1NC(=O)c1ccc2c(c1)N(Cc1cccc(Cl)c1)C(=O)c1ccccc1S2=O (stereo unspecified)	13%	x	x	1%	x	x
CCNc1c(NS(=O)(=O)c2ccc(OC)cc2)c(=O)oc2ccccc12	x	3%	x	-5%	1%	-4%
O=C(COC(=O)c1ccco1)Nc1ccccc1	12%	-2%	-3%	u	-1%	-4%
O=C(Nc1nc2ccccc2c(=O)s1)c1ccc(F)cc1Cl	x	8%	x	3.8µM*	0%	0%
Cc1ccc(OCCN2C(=O)c3ccccc3C2=O)c([N+](=O)[O-])c1	-25%	14%	-4%	21µM*	7%	26%
Cc1ccc(C2=NN(CC(=O)NC(C)c3ccccc3)C(=O)CC2)cc1 (stereo unspecified)	x	x	x	-1%	x	x
O=C(Nc1ccc(Br)cc1)c1cc(-c2ccncc2)nc2ccccc12	x	x	x	x	-2%	x
SMILES	SMN2 splice enh	NPC1 promoter act	KinaseGlo FLuc	FLuc modulator	ELG1 genotox	Rab9 prom act
O=C(Nc1ccc(N2CCCCC2)cc1)c1ccc(F)cc1	3.5µM*	0.89µM*	-11%	1.2µM*	1.6µM*	0.45µM*
O=[N+]([O-])c1ccc(N/N=C/c2ccccc2O)cc1	x	-7%	x	15µM*	u	20%
CC(=O)Nc1cccc(-c2csc(NCc3ccccc3)n2)c1	x	-3%	0%	21µM*	2%	-3%
CC(C)c1ccc(NC(=O)c2csnn2)cc1	u	1.6µM*	-16%	2.1µM*	1.2µM*	1.8µM*
COc1ccc(N2CC(C(=O)N3CCCC(C)C3)CC2=O)cc1 (stereo unspecified)	x	1%	x	3%	-3%	0%
COc1ccc2[nH]c3c(NCCCOC(C)C)ncnc3c2c1	x	1.8µM*	x	6µM*	u	0.79µM*
Cc1cc(Cl)ccc1NC(=O)C1CCN(c2nnc(-n3c(C)ccc3C)s2)CC1	-12%	x	x	3%	x	x
CC(C)CNC(=O)c1cc(-c2ccco2)on1	u	4µM*	-8%	13µM*	u	4µM*
Clc1ccccc1CSc1nc(NCCc2ccccc2)c2ccccc2n1	x	x	x	1%	x	x
N/C(=N\N=C\c1ccc(O)c(O)c1)c1nonc1N	x	u	x	15µM*	u	u
COc1ccc(Nc2oc(-c3ccc(COc4ccccc4C)o3)nc2C#N)cc1	x	x	x	0%	x	x
Cn1c(=O)c(=O)n(C)c2cc(N3CCCCC3)c(NS(=O)(=O)c3ccc([N+](=O)[O-])cc3)cc21	x	-1%	x	-1%	-4%	8%
Cc1ccc(OCC(=O)Nc2nonc2-c2ccc(C)c(C)c2)cc1C	x	x	x	-1%	x	x
CCCn1c(=O)c2sccc2n2c(CCCC(=O)N3CCN(c4ccccc4OC)CC3)nnc12	x	x	x	0%	x	x
Cc1sc2nc(-c3ccc(Br)cc3)oc(=O)c2c1C	x	u	x	2.7µM*	-3%	7%
CCn1c(SCC(N)=O)nnc1-c1cc2c(C)nn(-c3ccccc3)c2s1	-7%	6%	-1%	15µM*	1%	0%
Cc1ccc(S(=O)(=O)/N=C(/NNC(=O)c2cccc(Cl)c2)c2ccccc2)cc1	x	u	x	15µM*	16µM*	u
COCc1c(C(=O)NC(C)c2ccc(S(N)(=O)=O)cc2)oc2ccccc12 (stereo unspecified)	x	-2%	x	0%	5%	-5%
Oc1ccc2ccccc2c1/C=N/n1cnnc1	4%	-6%	2%	-1%	0%	0%
Cc1ccc(NC(=O)c2c(NC(=O)c3ccccc3Cl)sc3c2CCC3)cc1	-4%	x	x	-18%	x	x
O=C(Nc1ccccc1C(=O)O)c1cncc(Br)c1	6%	12%	-3%	u	0%	12%
COc1cccc(CNC(=O)c2ccc(NC(=O)N3CCCCc4ccccc43)cc2)c1OC	x	x	x	1%	x	x
Cc1nc2c(c(C)c1CCC(=O)Nc1ccc(F)cc1)c(=O)n(C)c(=O)n2C	12%	x	x	0%	x	x
COc1cccc(Nc2nnc(SCC3CCCCO3)s2)c1 (stereo unspecified)	-28%	29%	7%	12µM*	14%	10%
